# RORg inh: ROR gamma (mouse) transcription inhibition; AID 2551; Drosophila S2 Gal4-RORgamma UAS-luciferase reporter, 20 h; P51450; Potency, µM (top dose mostly 53.6 µM), without a hit: top-dose activity change, negative = inhibition, hits mostly inhibitors; 5.4% of 310,000 active; note: potency is the fitted concentration of half-maximal effect; nearly all actives have a fitted effect of over 60% in size
#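 A Gal4/UAS one-hybrid system in insect cells: metallothionein-promoter Gal4–ROR gamma fusion plus Photinus luciferase reporter. Copper sulfate 700 uM final, 20 hr ambient incubation, luminescent detection after 10 min with reagent.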
# Gal4-VP16 FLuc: inhibits Gal4-VP16 luciferase reporter, ROR gamma counter-screen; Drosophila S2 Gal4-VP16 UAS-luciferase, luminescence, 20 h; Potency, µM (series often up to 53.6 µM), for inactives: at the top dose activity, negative = inhibition, actives largely listed as inhibitors; 3.5% of 310,000 active; AID 2546;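 note: Gal4-VP16 expression switched on by copper sulfate through the metallothionein promoter; potency is the fitted concentration of half-maximal effect; nearly all actives have a fitted effect of over 50% in size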
# Six1-Eya2 blk: inhibitors of human Six1/Eya2 interaction; AID 651725; Q15475+O00167; AlphaScreen GST-Six1/His-Eya2 binding, biochemical; stronger effect = lower value; activity change, % (no concentration beside the values); 0.56% of 360,000 active; in the data active = activity change below about -65%; inconclusive = mostly about -30% to -63%
# Target sequence (O00167 whole entry, looked up): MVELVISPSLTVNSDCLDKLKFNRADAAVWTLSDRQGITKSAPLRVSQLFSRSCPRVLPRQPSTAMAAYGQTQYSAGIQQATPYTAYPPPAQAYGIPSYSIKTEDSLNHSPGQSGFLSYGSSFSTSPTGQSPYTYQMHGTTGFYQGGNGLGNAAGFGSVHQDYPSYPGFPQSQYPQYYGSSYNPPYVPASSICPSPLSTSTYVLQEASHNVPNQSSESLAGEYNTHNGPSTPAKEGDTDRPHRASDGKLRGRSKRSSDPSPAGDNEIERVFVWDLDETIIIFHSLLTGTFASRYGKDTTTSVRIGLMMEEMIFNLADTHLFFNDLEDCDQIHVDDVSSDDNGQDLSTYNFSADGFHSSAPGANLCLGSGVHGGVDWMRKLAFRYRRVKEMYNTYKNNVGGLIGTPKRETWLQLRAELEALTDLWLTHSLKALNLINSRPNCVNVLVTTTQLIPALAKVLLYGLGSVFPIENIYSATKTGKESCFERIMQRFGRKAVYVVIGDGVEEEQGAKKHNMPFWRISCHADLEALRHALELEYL
# Target sequence (Q15475 whole entry, looked up): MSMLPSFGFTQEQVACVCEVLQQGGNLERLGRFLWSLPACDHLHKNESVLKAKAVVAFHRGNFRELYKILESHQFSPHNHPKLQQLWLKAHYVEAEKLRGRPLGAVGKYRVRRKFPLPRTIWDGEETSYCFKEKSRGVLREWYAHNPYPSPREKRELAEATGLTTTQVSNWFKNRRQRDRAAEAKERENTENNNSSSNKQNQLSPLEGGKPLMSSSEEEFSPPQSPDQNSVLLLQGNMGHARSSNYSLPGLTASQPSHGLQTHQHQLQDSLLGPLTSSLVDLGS
#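 AlphaScreen with GST-Six1 and His-Eya2 (5X mix: 250 nM and 500 nM), glutathione donor and nickel acceptor beads; buffer 50 mM Tris pH 8.0, 300 mM NaCl, 1 mM TCEP; 1 h at 37 C in the dark.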
# PKM2 activator: activators of human pyruvate kinase M2. purified PKM2, Kinase-Glo ATP luminescence, activation; response scale: 0% is enzyme alone, no compound. Potency, µM (series often up to 57.5 µM), inactives show top-dose activation, actives largely listed as activators. 0.34% of 260,000 active. AID 1631; note: potency is the fitted concentration of half-maximal effect; nearly all actives have a fitted effect of over 55% in size
#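 hPK-M2, >95% pure; 0.1 mM ADP / 0.5 mM PEP final; imidazole pH7.2 buffer w/ 7 mM MgCl2, 50 mM KCl; 1 h RT; Kinase-Glo lum. Intermediate enzyme activity for dual inhibitor/activator qHTS.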
# CtBP-E1A inh: inhibitors of CtBP/E1A interaction. AlphaScreen GST-E1A/His-CtBP binding, 1536-well; stronger effect = lower value. activity change, % (test concentration not listed). 0.49% of 340,000 active. AID 651724; in the data active = activity change below about -65%; inconclusive = mostly about -30% to -63%
#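 Protein mix (5X: 125 nM each GST-E1A, His-CtBP) was incubated with pinned compound 2 h at 37 deg C in dark, in 50 mM Tris pH 8.0 buffer with 300 mM NaCl. Glutathione donor and nickel acceptor beads followed; AlphaScreen signal read after 1 h.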
# An asterisk follows results filed as active; u = inconclusive; x = not tested or not shown; [ ] = remark or other dose. This is a sample that favours compounds with a hit; in the whole collection about 5.6% have one here. Unless noted, calls come from the whole dose curve; as a rule, active = well fitted curve in the direction sought with a large enough effect; inconclusive = small, poorly fitted or top-dose-only effect, or another doubt; inactive = no such curve, though single readings can be large; an effect the other way counts as inactive or inconclusive. % is set by controls: 0 for no effect and ±100 for the full control effect.
SMILES,RORg inh,Gal4-VP16 FLuc,Six1-Eya2 blk,PKM2 activator,CtBP-E1A inh
Cc1ccc(-c2nc3ccccc3c(=O)n2O)cc1,u,14µM*,-4,x,5
CC(=O)COc1ccc2c(c1C)O/C(=C\c1ccco1)C2=O,10µM*,-20%,-13,x,x
Cn1nnc(NC(=S)NC(=O)c2cccc3c(Cl)cccc23)n1,0.89µM*,2.8µM*,-12,x,-21
O=C(NC1=NCCS1)c1cccc2ccccc12,11µM*,21%[10 µM],10,-1%,-5
CCCn1nnc(NC(=O)c2ccc3c(c2)OCO3)n1,-25%,-16%,9,1%,-5
CCOC(=O)C1(C)CCCN(C(=O)c2ccc(OC(F)F)cc2)C1 (stereo not drawn),x,x,0,x,8
Cc1ccc2[nH]c3c(N4CCCCCC4)ncnc3c2c1,8%[0.365 µM],x,x,7%,x
CCN(CC)CCCNC1=C(Cl)C(=O)c2ccccc2C1=O,7.9µM*,u,-21,0%,-25
Cc1nn(C)c(C(=O)N/N=C/c2ccc(-c3ccccc3)cc2)c1Cl,8.9µM*,11µM*,2,1%,4
COc1ccccc1NC(=O)CSc1ccc(-c2ccccn2)nn1,-41%,-2%,-89*,3%,-90*
Cc1cc(-n2c(C)cc(C(=O)CCl)c2C)no1,6.3µM*,u,0,1%,0
Cc1cc(O)ccc1N=Cc1c(C(F)(F)F)[nH][nH]c1=O,11µM*,u,-5,-3%,x
CC(=O)N(C)c1ccc(NC(=O)/C=C/c2ccccc2Cl)cc1,1.1µM*,18µM*,-4,3%,0
Cc1ccc(NC(=O)C(=O)NCCCN2CC(C(=O)O)CC2=O)cc1 (stereo not drawn),-26%,-8%,9,-8%,6
COCc1nnc(NC(=O)CS(=O)(=O)c2ccc(C)cc2)s1,16%,-17%,9,2%,-7
COc1ccc(CNC(=S)Nc2cc(OC)ccc2OC)cc1,18µM*,u,-12,-2%,-3
Cc1ccc(-c2cc(-c3ccccc3)c(C#N)c(Br)n2)cc1,-12%,-2%,2,0%,11
CC(=O)Nc1ccc(NC(=O)C(C)OC(=O)CNS(=O)(=O)c2ccc(Br)cc2Cl)cc1 (stereo not drawn),5%,4%,25,1%,0
O=C(Nc1ccc(N2CCOCC2)cc1)c1cnccn1,5µM*,7.9µM*,-4,-29%,4
O=C(NNC(=S)Nc1ccccc1)c1cc(Br)ccc1Cl,0.79µM*,-16%,-13,x,-7
Fc1ccc(-c2csc(NC(=S)Nc3ccccc3)n2)cc1,0.89µM*,3.2µM*,2,x,-1
CC(OC(=O)CCN=C1NS(=O)(=O)c2ccccc21)C(=O)Nc1ccc(F)c(F)c1F (stereo not drawn),x,x,8,x,0
COc1cc2c(cc1NC(=O)COC(=O)CNS(=O)(=O)c1ccc(C)cc1)oc1ccccc12,11µM*,4µM*,-8,0%,-2
C/C(=N\NC(=S)Nc1cccc(C)c1)c1ccccc1,1.1µM*,7.9µM*,u,-8%,u
C/C(CC(=O)Nc1ccc(C)c(Cl)c1)=N\NC(=O)c1ccncc1,u,22%,-3,15%,-1
SMILES,RORg inh,Gal4-VP16 FLuc,Six1-Eya2 blk,PKM2 activator,CtBP-E1A inh
COc1cc([N+](=O)[O-])ccc1NC(=O)N1CCCCCC1,13µM*,u,-8,6%,3
COc1ccccc1NNC(=O)c1cccnc1Oc1ccccc1,u,4%,0,18%,2
COc1cc(C=O)c([N+](=O)[O-])cc1OC,-42%,21%,x,2%,x
Cc1ccccc1OCC(=O)NCCNC(=O)c1ccccn1,1%,-8%,-1,x,3
N#CCc1ccc(OC(=O)c2ccncc2)cc1,x,x,9,x,-1
Oc1c(Cl)cc(Cl)cc1/C=C/c1ccc2cccc(O)c2n1,2.5µM*,7.1µM*,-11,4%,-9
S=c1[nH]nc(-c2ccco2)n1/N=C/c1c(Cl)cccc1Cl,20%,1%,7,0%,x
Cc1ccsc1/C=C1\CCc2ccccc2C1=O,u,11µM*,10,-80%,18
COC(=O)N1CCC2(CCCN(C(=O)Nc3ccccc3)C2)CC1,16%,-1%,x,x,x
